How the values were obtained:
Details in all cases: concentration: 1 μM, replicates: in singlicate; n = 1
ANKK1 = tested on: ANKK1
ARK5 = tested on: T1, ARK5
T1 construct: gene NUAK1

ASK1 = tested on: T2, ASK1
T2 construct: gene MAP3K5

ASK2 = tested on: T3, ASK2
T3 construct: gene MAP3K6

AURKA = tested on: AURKA
AURKB = tested on: AURKB
AURKC = tested on: AURKC
AXL = tested on: AXL
BIKE = tested on: T4, BIKE
T4 construct: gene BMP2K

BLK = tested on: BLK
BMPR1A = tested on: BMPR1A
BMPR1B = tested on: BMPR1B
BMPR2 = tested on: BMPR2
BMX = tested on: BMX
BRAF = tested on: BRAF
BRK = tested on: T5, BRK
T5 construct: gene PTK6

BRSK1 = tested on: BRSK1
BRSK2 = tested on: BRSK2
BTK = tested on: BTK
BUB1 = tested on: BUB1
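Further: KINOMEscan kinase panel screen.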

SMILES	%Inh (ANKK1)	%Inh (ARK5)	%Inh (ASK1)	%Inh (ASK2)	%Inh (AURKA)	%Inh (AURKB)	%Inh (AURKC)	%Inh (AXL)	%Inh (BIKE)	%Inh (BLK)	%Inh (BMPR1A)	%Inh (BMPR1B)	%Inh (BMPR2)	%Inh (BMX)	%Inh (BRAF)	%Inh (BRK)	%Inh (BRSK1)	%Inh (BRSK2)	%Inh (BTK)	%Inh (BUB1)
COc1cc2ncn(-c3cc(OCC4CCCO4)c(C(N)=O)s3)c2cc1OC (centres unmarked) [GSK204607]	0%	17%	7%	0%	0%	1%	80%	0%	72%	0%	0%	0%	24%	19%	0%	18%	15%	7%	0%	32%
Cc1c(O)cccc1Nc1ccnc2ccc(C(F)(F)F)cc12.Cl [GW466413]	0%	10%	0%	0%	0%	34%	0%	1%	4%	66%	0%	44%	0%	0%	69%	86%	0%	0%	0%	29%
Cl.Oc1ccc(-c2nc(-c3ccccc3)[nH]c2-c2ccncc2)cc1 [SB-428218]	10%	62%	24%	0%	0%	32%	0%	0%	0%	58%	0%	0%	20%	0%	60%	26%	0%	0%	21%	93%
Cc1ccc(-c2cc(-c3c[nH]nc3-c3ccccn3)ccn2)cc1 [GW684088]	0%	94.7%	0%	0%	2%	0%	10%	5%	20%	0%	0%	18%	0%	36%	0%	3%	0%	0%	51%	40%
COc1cc2nccc(Nc3ccc(NC(=O)c4ccc(C)cc4)c(O)c3)c2cc1OC.Cl [GW440132]	0%	0%	0%	0%	7%	50%	57%	0%	7%	95.5%	1%	0%	0%	22%	0%	36%	0%	3%	32%	31%
Cl.c1ccc(-c2n[nH]cc2-c2ccnc(-c3ccc(CN4CCOCC4)cc3)c2)nc1 [GW776245]	0%	0%	1%	0%	0%	6%	8%	0%	20%	9%	0%	52%	0%	13%	16%	0%	0%	21%	0%	0%
O=C1NC(=O)C(N2CCc3ccccc32)=C1c1ccccc1Cl [SB-373598]	18%	10%	7%	13%	0%	10%	3%	0%	18%	7%	0%	8%	100%	29%	1%	24%	12%	9%	0%	16%
Cc1cccc(-c2nc(-c3ccc(S(C)(=O)=O)cc3)sc2-c2ccnc(NCCc3ccccc3)c2)c1	7%	11%	0%	0%	0%	14%	0%	0%	9%	16%	27%	6%	1%	0%	95.8%	0%	3%	0%	0%	24%
CS(=O)(=O)c1ccc(-c2nc3n(c2-c2ccncc2)CCC3)cc1 [SKF-105942]	0%	8%	11%	0%	0%	34%	0%	0%	3%	9%	0%	0%	0%	1%	0%	15%	0%	0%	0%	26%
Cn1ccc2ncnc(Oc3ccc(NC(=O)Nc4ccccc4)cc3)c21	0%	4%	16%	0%	15%	93.7%	84%	0%	0%	2%	0%	0%	0%	42%	0%	6%	0%	17%	0%	0%

Source: PMC5540273 (PLoS ONE, 2017)
